Compound activity: PubChem, several laboratories
tim10-1 inh = growth inhibitors of tim10-1 mutant yeast, primary screen, luminescence, uHTS; S. cerevisiae tim10-1 ts strain growth, BacTiter-Glo, 24 h; inhibition, % at 20 µM; hit rate 2.2% among 330,000; AID 463190, 2010;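 active means inhibition of at least 40%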;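 further: mutant grown at 25 °C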
tim23-1 inh = growth inhibitors of tim23-1 mutant yeast, primary screen, luminescence, uHTS. S. cerevisiae tim23-1 growth, BacTiter-Glo luminescence, 24 h. inhibition, % at 20 µM. hit rate 1.3% among 330,000;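 active means growth inhibition of the mutant yeast at or above 50%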;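 further: temperature-sensitive mutant grown at 25 °C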
SKKanGAS inh = S. pyogenes SKKanGAS growth inhibitors in kanamycin, primary screen, streptokinase expression inhibitor project, SKKanGAS strain, BacTiter-Glo luminescence. 6 h. AID 1662, 2009. hit rate 1.3% among 300,000. inhibition, % at 7.5 µM;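 active means mean replicate score, as percent of positive control median, at least 50; inconclusive means mean below 50 but one replicate at or above 50; inactive means mean and every replicate below 50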;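 further: strain carries kanamycin resistance gene driven by streptokinase promoter and grows in 40 µg/ml kanamycin; loss of luminescence reflects streptokinase promoter inhibition or plain growth inhibition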
EBI2 antag = EBI2 receptor antagonists, beta-arrestin recruitment, primary screen, cell-based, luminescence, 7a,25-OHC stimulation, uHTS | hit rate 0.81% among 360,000 | 7a,25-OHC stimulated | inhibition, % at 5 µM | G-protein coupled receptor 183 (Homo sapiens), P32249; in the data active means inhibition above about 38%;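 further: enzyme fragment complementation signal reports receptor beta-arrestin coupling in cells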
Target sequence (P32249 whole entry, looked up, the tested form may be a part): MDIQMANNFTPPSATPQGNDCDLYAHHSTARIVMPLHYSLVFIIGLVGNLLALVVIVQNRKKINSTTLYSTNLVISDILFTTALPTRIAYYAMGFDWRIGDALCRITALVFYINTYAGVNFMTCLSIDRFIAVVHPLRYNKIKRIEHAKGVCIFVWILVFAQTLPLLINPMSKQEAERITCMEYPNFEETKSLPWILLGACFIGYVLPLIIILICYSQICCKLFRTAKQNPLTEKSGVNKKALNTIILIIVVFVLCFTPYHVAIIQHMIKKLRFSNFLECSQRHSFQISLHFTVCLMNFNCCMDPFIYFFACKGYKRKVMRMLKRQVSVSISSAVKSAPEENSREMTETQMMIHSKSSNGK
TIM10 inh = growth inhibitors of isogenic TIM10 control yeast, primary screen, counter-screen for tim10-1 yeast inhibitor project, luminescence, uHTS. AID 463195, 2010. inhibition, % at 10 µM. hit rate 1.4% among 330,000. S. cerevisiae TIM10 strain growth, BacTiter-Glo luminescence, 24 h;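 active means inhibition of 40% or more at the single tested concentration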;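 further: wild-type TIM10 isogenic control strain grown at permissive 25 °C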
PfHsp90 set2 = growth inhibition of PfHsp90-expressing yeast, primary screen, antimalarial PfHsp90 inhibitor project, S. cerevisiae, BacTiter-Glo luminescence, single point, set 2. BacTiter-Glo ATP, 48 h; yeast lacking PDR1 and PDR3 efflux regulators. inhibition, % at 9.4 µM. hit rate 0.32% among 310,000. AID 504621, 2011;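 active means every replicate shows inhibition above about 80%, whatever the replicate mean, limit read from the data; inconclusive means mean inhibition reaches the set limit but some replicate falls short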
Large screens that a line does not name were inactive. A selection: hits, their analogues and other compounds. The true share with any hit is near 4.7%.

Cc1cc(/C=N/n2cnnc2)c(C)n1-c1ccc(OCc2ccc(Cl)cc2Cl)cc1	SKKanGAS inh 122
CC(C)C[C@H](NC(=O)c1[nH]cnc1C(=O)Nc1ccc(Cl)cc1)C(=O)OC(C)(C)C	SKKanGAS inh 60
CSc1ccc(/C=C/c2ccc3cccc(O)c3n2)cc1	SKKanGAS inh 100.5
O=S(=O)(c1ccccc1)N1CCN=C1SCc1c(F)cccc1Cl	SKKanGAS inh 64.1
O=C(O)c1ccc(NC(=S)NC(=O)c2ccc(-c3ccc(Br)cc3)o2)cc1	SKKanGAS inh 55 (no result: tim10-1 inh, tim23-1 inh, TIM10 inh, PfHsp90 set2)
Cc1c(CN(C)C(=O)/C=C/c2ccc([N+](=O)[O-])cc2)cnn1C	none
CCOC(=O)C1(C)CCCN1C(=O)c1ccc(OC)c(F)c1 (stereo not drawn)	none (no result: tim10-1 inh, tim23-1 inh, SKKanGAS inh, TIM10 inh, PfHsp90 set2)
O=C1c2cccc3cccc(c23)C(=O)N1CC1CCN(CC(O)COc2ccc3ccccc3c2)CC1 (stereo not drawn)	SKKanGAS inh 70.2, EBI2 antag 56.7
CCCC1CCC(C2=N/C(=C\c3ccc(OC)c(OC)c3)C(=O)O2)CC1 (stereo not drawn)	none
CS(=O)(=O)c1cnc(-c2ccccc2)nc1-c1ccccc1Cl	none
CC(C)(C)C1CCC(N2CCN(c3ccccc3)CC2)CC1 (stereo not drawn)	none
Cc1cccc(CCNC(=O)C2CCC(CNS(=O)(=O)c3cccs3)CC2)c1 (stereo not drawn)	none
COc1ccc2c(CC(=O)OCC(=O)N(C)c3c(N)n(Cc4ccccc4)c(=O)[nH]c3=O)coc2c1	none (no result: tim10-1 inh, tim23-1 inh, SKKanGAS inh, TIM10 inh)
Cc1nn(-c2ccccc2)c(Cl)c1CN(C(=O)CCl)c1cccc2ccccc12	EBI2 antag 59.5
COc1cccc(N2CCN(C(=O)c3cccc(S(=O)(=O)N4CCCC4)c3)CC2)c1	none (no result: tim10-1 inh, tim23-1 inh, SKKanGAS inh, TIM10 inh, PfHsp90 set2)
COc1cc(/C=C/C(=O)OCC(=O)N2CCC(C)CC2)ccc1O	none
CC(OC(=O)Cc1c[nH]c2ccccc12)C(=O)Nc1ccc(S(N)(=O)=O)cc1 (stereo not drawn)	none (no result: PfHsp90 set2)
COc1cccc(-c2nnc(NC(=O)CCS(=O)(=O)c3ccc(F)cc3)o2)c1	none (no result: tim10-1 inh, tim23-1 inh, SKKanGAS inh, TIM10 inh, PfHsp90 set2)
Cc1sc(NC(=O)c2ccco2)c(C(c2cccnc2)N2CCN(C)CC2)c1C (stereo not drawn)	none
Cc1cc(C)c2nc(-c3ccncc3)cc(C(=O)N3CCN(Cc4ccccc4Cl)CC3)c2c1	SKKanGAS inh 74.3
CCOC(=O)C1=C(C)N=C2SC(C(=O)OC)=CC(=O)N2C1c1cc(OC)c(OC)c(OC)c1 (stereo not drawn)	none
Cc1ccc(SCc2nc3ccccc3n2CC(=O)Nc2ccc(Cl)cc2)cc1	none
Oc1c(C(Nc2nccs2)c2ccc(C(F)(F)F)cc2)ccc2cccnc12 (stereo not drawn)	SKKanGAS inh 91, PfHsp90 set2 102 (no result: tim10-1 inh, tim23-1 inh, TIM10 inh)
COc1ccc2c(c1)c(=O)oc1c(C)c(OCc3ccc(C(=O)O)cc3)ccc12	SKKanGAS inh 52 (no result: tim10-1 inh, tim23-1 inh, TIM10 inh)
CCN1CCN(C(c2ccccc2)c2nnnn2Cc2ccc(OC)cc2)CC1 (stereo not drawn)	none
COc1ccccc1-n1c(SCC(=O)Nc2ccc(C)cc2)nc(O)cc1=O	SKKanGAS inh 63.4
COc1ccc(NC(=S)Nc2nc(CC(=O)Nc3ccccc3OC)cs2)cc1	SKKanGAS inh 57.8
O=C(O)c1cc(-c2ccc(-c3c(-c4ccc5c(c4)OCO5)noc3-c3ccsc3)cc2)nc2ccccc12	SKKanGAS inh 94.4 (no result: tim10-1 inh, tim23-1 inh, TIM10 inh)
O=S(=O)(/C(=C\c1ccc(C(F)(F)F)cc1)c1nc2ccccc2[nH]1)c1ccccc1	EBI2 antag 45 (no result: tim10-1 inh, tim23-1 inh, SKKanGAS inh, TIM10 inh)
COC(=O)c1ccc(N2C(=O)CC(N(C)Cc3ccccc3)C2=O)cc1 (stereo not drawn)	PfHsp90 set2 104.4
COCCNCC(=O)Nc1nc(C)cs1	none (no result: tim10-1 inh, tim23-1 inh, SKKanGAS inh, TIM10 inh)
COc1ccc(S(=O)(=O)NNC(=O)Cc2csc(C)n2)cc1[N+](=O)[O-]	none
COc1ccc(C(=O)O)cc1NC(=S)NC(=O)c1ccc(-c2ccc(Cl)cc2)o1	SKKanGAS inh 51
Cc1cc(Cl)c2oc(C(=O)N3CCOCC3)c(C)c2c1	none (no result: tim10-1 inh, tim23-1 inh, SKKanGAS inh, TIM10 inh, PfHsp90 set2)
CC(C)c1c(O)ccc2c1CC[C@H]1C(C)(C)CCC[C@]21C	EBI2 antag 53.1, PfHsp90 set2 112.8 (no result: tim10-1 inh, tim23-1 inh, SKKanGAS inh, TIM10 inh)
Cc1ccc(-n2nnnc2SCC(=O)NC(=O)Nc2ccc3c(c2)OCCO3)cc1	SKKanGAS inh 49.9
CN(CC(=O)NCc1ccc2c(c1)OCO2)S(=O)(=O)c1ccc(F)cc1	none
COc1ccc(-c2coc3c(C(=O)Nc4cccnc4)cccc23)c(C)c1	none (no result: tim10-1 inh, tim23-1 inh, SKKanGAS inh, TIM10 inh, PfHsp90 set2)
CC(=O)c1cccc(NC(=O)/C=C/c2ccc(S(=O)(=O)N3CCOCC3)cc2)c1	none (no result: SKKanGAS inh)
O=C(NCCN1C(=O)S/C(=C\c2ccccc2F)C1=O)C1CCCN1C(=O)c1cccs1 (stereo not drawn)	none
C[C@@]12C(=O)Nc3ccc(Cl)cc3C(=O)N1[C@H]1c3cc(Cl)ccc3OC[C@@H]1[C@@H]2c1ccccc1	none (no result: SKKanGAS inh)
CCCCn1c(SCC(=O)Nc2nccs2)nc2ccccc2c1=O	none
Cc1nnc(-c2cccc(Br)c2)c2cn(-c3ccc(Br)cc3)nc12	SKKanGAS inh 55.6
CCOC(=O)C1CCCN(c2cc(=O)n(C3CCCCC3)c(=O)[nH]2)C1 (stereo not drawn)	none
C/C(=N\NC(=O)c1cc(Br)ccc1O)c1ccccn1	SKKanGAS inh 97.3
Cc1c(C(=O)Nc2ccc(Oc3ccccc3)cc2)sc2nc3n(c(=O)c12)CCC3	SKKanGAS inh 56
O=C(NC(=S)Nn1cnc2c(cnn2-c2ccccc2)c1=O)c1ccc(Oc2ccccc2)cc1	SKKanGAS inh 89.3
CCOC(=O)CN(C(=O)CSc1nnc(COc2ccc(OC)cc2)n1C)c1ccccc1	EBI2 antag 52
CC(C)C[C@H](NC(=O)c1nc[nH]c1C(=O)NC(c1ccccc1)c1ccccc1)C(=O)OC(C)(C)C	SKKanGAS inh 60
Nc1c(C(=O)Nc2nc3ccccc3s2)sc2nc(-c3cccs3)ccc12	SKKanGAS inh 50.3
Cc1ccc(S(=O)(=O)N2CCN(C(=O)COC(=O)CCOc3cc(C)ccc3C)CC2)cc1	none
Clc1ccc(-c2cn3c(n2)-c2ccccc2C3)cc1Cl	EBI2 antag 56.7
Cc1ccccc1-c1nc2c3ccccc3nc(=S)n2[nH]1	SKKanGAS inh 94.4 (no result: tim10-1 inh, tim23-1 inh, TIM10 inh)
CCc1nc(SCC(=O)O)c2c3c(sc2n1)COC(C)(C)C3	none
COc1cccc(/C=N/NC(=O)c2nnn(-c3nonc3N)c2C(C)C)c1OCc1ccc(F)cc1	SKKanGAS inh 60.3
CCOC(=O)c1ccc(S(=O)(=O)N2CCN(CC(O)COc3ccc(C#N)cc3)CC2)cc1 (stereo not drawn)	EBI2 antag 50
CCOCC(=O)Nc1cc(Cl)c(OC)cc1OC	none (no result: EBI2 antag, PfHsp90 set2)
COc1ccc(C2CC(c3ccccc3)=NN2C(=O)c2cccs2)cc1 (stereo not drawn)	SKKanGAS inh 59
CN1CCN(C(=O)c2ccc3ccccc3c2)CC1	none
Cc1cc(N(C)C)ccc1N=Nc1ccc2ncccc2c1	SKKanGAS inh 54
CC[C@@H](C(=O)[C@@H](C)[C@@H](O)[C@H](C)[C@@H]1O[C@@H]([C@@H](CC)C(=O)O)CC[C@@H]1C)[C@H]1O[C@]2(C=C[C@@H](O)[C@]3(CC[C@@](C)([C@H]4CC[C@](O)(CC)[C@H](C)O4)O3)O2)[C@H](C)C[C@@H]1C	none (no result: tim10-1 inh, tim23-1 inh, SKKanGAS inh, TIM10 inh)
Cc1ccc(/C=C/C(=O)N2CCc3ccccc3C2)cc1	none
